Reference: PubChem BioAssay AID593 (National Center for Advancing Translational Sciences (NCATS), 2007)
Screen size: about 59,000 compounds; about 540 (0.92%) were called active. Another 33% or so got no clear call; they are omitted. Cut-off read from the data, not from the text of the source: active = max fluorescein-equivalent concentration above about 10 nM; inconclusive = between about 1.1 nM and that limit; inactive = weaker than that. This excerpt belongs to a sample that is enriched for actives.

Assay: qHTS Assay for Spectroscopic Profiling in Fluorescein Spectral Region
Details: Compound autofluorescence, 480/540 nm; max fluorescein-equivalent concentration: active compounds read high; outcome: fluorescein-equivalent
Excerpt: NIH Molecular Libraries Screening Centers Network [MLSCN]
NIH Chemical Genomics Center [NCGC]
Occasionally, the artifactual effect may originate from the compound's own spectral or other biophysical properties which generally tend to track its assay concentration. Pre-screening/profiling the library with respect to the compounds' spectral properties should help one exclude false positives early on. While the most informative fluorescent profiling data set is obtained by performing a full excitation and emission scan of each well by using a monochromator-based plate reader, such an approach is practical only on a very limited scale as scanning each well requires long time. An alternative approach, applied here, is to perform plate reader scans using selected excitation and emission wavelength pairs to generate a multidimensional relational database that correlates compound concentration and the respective relative fluorescence intensity at a given wavelength set. A standard curve of fluorescein present on each plate as six-point concentration series, was used to compute a normalized fluorescence response, termed dye-equivalent concentration, for each compound at each concentration.
NCGC Assay Protocol Summary:
100 mM Tris buffer, pH 8.0
The wells in columns 1 through 4 of a Kalypsys polypropylene 1536-well compound plate were filled with standard solutions of fluorophore corresponding to the spectral region of interest. Solutions of Fluorescein were placed in the following wells: Q1, R1: 3 mM, Q2, R2: 300 uM, Q3, R3: 30 uM, Q4, R4: zero (DMSO), S1, T1: 3 uM, S2, T2: 900 nM, S3, T3: 300 nM, S4, T4: zero (DMSO).
Six uL of buffer were dispensed to 1536-well Greiner black plates. Compounds and dye standards (23 nL) were transferred via Kalypsys PinTool. The plates were incubated for 15 min at room temperature, and then read on ViewLux (Perkin-Elmer) High-throughput CCD imager using 480 nm and 540 nm excitation and emission filter set.
Keywords: NIH Roadmap, MLSCN, MLI, MLSMR, qHTS, NCGC, Fluorescein, Fluorescent Profiling.

Row | Compound | max fluorescein-equivalent concentration
1 | CCC(=NCc1ccco1)c1c(O)n(Cc2ccccc2)c(=O)[nH]c1=O | inactive
2 | COc1ccc(-c2nc(CS(=O)CC(=O)N3CCC4(CC3)OCCO4)c(C)o2)cc1 (stereo not given) | inactive
3 | CN1C2C=C(N(C(=O)c3ccc(Cl)cc3)c3ccccc3)CC1CC2 (stereo not given) | 10 nM (active)
4 | CC(C)CCC1(CCN)C(=O)NC(=O)NC1=O | inactive
5 | CCN1C[C@@]2(COC)CC[C@H](OC)[C@]34[C@@H]1[C@]1(OCO[C@@]15C[C@@H](OC)C1C[C@H]3[C@H]5[C@@H]1OC)[C@H](O)[C@@H]24 | inactive
